Among all 39,000 compounds or so, about 3,300 (8.5%) were called active. The list comes from a sample in which actives are over-represented; it also holds similar structures and randomly drawn compounds.
Each compound was assayed on HepG2 (assay: cytotoxicity call (relative viability < 0.9)). Details: 10 µM.
`C[C@H]1CN([C@@H](C)CO)C(=O)c2cccc(NC(=O)C3CC3)c2O[C@@H]1CN(C)S(=O)(=O)c1ccccc1` was tested, and the cytotoxicity call was “inactive”.
With `C[C@H](CO)N1C[C@H](C)[C@@H](CN(C)S(=O)(=O)c2ccc(Cl)cc2)OCCCC[C@H](C)Oc2ccc(NS(=O)(=O)c3cccs3)cc2C1=O` the cytotoxicity call was “inactive”.
For `C[C@@H]1CN([C@H](C)CO)C(=O)c2cc(NS(=O)(=O)c3ccc(Cl)cc3)ccc2O[C@@H](C)CCCCO[C@@H]1CN(C)S(=O)(=O)c1ccc(Cl)cc1`, the cytotoxicity call was “inactive”.
With `C[C@@H]1CN([C@H](C)CO)S(=O)(=O)c2ccc(C#Cc3ccccc3)cc2O[C@@H]1CN(C)C(=O)Cc1ccccn1` the cytotoxicity call was “inactive”.
For `COc1ccccc1-c1cnc2c(c1)C(=O)N([C@@H](C)CO)C[C@@H](C)[C@@H](CN(C)C(=O)c1ccncc1)O2`, the cytotoxicity call was “inactive”.
`CN(C)CCCNC(=O)C[C@@H]1CC[C@H]2[C@H](COc3ccc(NC(=O)c4cccc(F)c4)cc3C(=O)N2C)O1` was tested, and the cytotoxicity call was “inactive”.
In the case of `C[C@H]1CN([C@@H](C)CO)C(=O)Cc2cc(NC(=O)Cc3cn(C)c4ccccc34)ccc2O[C@@H]1CN(C)C`, the cytotoxicity call was “inactive”.
For `O=C(C[C@H]1CC[C@@H]2[C@H](COC[C@H](O)CN2C(=O)c2ccc(F)cc2)O1)NCCCN1CCOCC1`, the cytotoxicity call was “inactive”.
For `COc1ccc(cc1)S(=O)(=O)N1C[C@]2(C1)CN([C@@H](CO)c1c2c2ccc(cc2n1C)OC)C(=O)CN(C)C`, the cytotoxicity call was “inactive”.
For `COc1ccc(CN(C)C[C@H]2OCCCC[C@@H](C)Oc3ccc(NC(=O)Nc4cccc5ccccc45)cc3C(=O)N([C@@H](C)CO)C[C@H]2C)cc1`, the cytotoxicity call was “active”.
With `COc1ccccc1C#Cc1ccc2c(c1)O[C@H](CN(C)Cc1cccnc1)[C@@H](C)CN([C@@H](C)CO)S2(=O)=O` the cytotoxicity call was “inactive”.
`O=C(C[C@@H]1CC[C@H](NS(=O)(=O)c2ccccc2F)[C@@H](CO)O1)NCCCN1CCOCC1` was tested, and the cytotoxicity call was “inactive”.
In the case of `CN1CCN(C(=O)C[C@H]2CC[C@@H]3[C@H](COC[C@@H](O)CN3C(=O)C3CC3)O2)CC1`, the cytotoxicity call was “inactive”.
`C[C@@H]1CCCCO[C@H](CN(C)C(=O)NC2CCCCC2)[C@@H](C)CN([C@@H](C)CO)C(=O)c2cc(NC(=O)NC3CCCCC3)ccc2O1` was tested, and the cytotoxicity call was “inactive”.
`C[C@@H]1CCCCO[C@@H](CN(C)Cc2ccc(Cl)c(Cl)c2)[C@H](C)CN([C@@H](C)CO)C(=O)c2cc(NS(=O)(=O)c3ccccc3)ccc2O1` was tested, and the cytotoxicity call was “active”.
`C[C@@H]1CN([C@H](C)CO)C(=O)c2cc(NC(=O)Nc3ccccc3)ccc2O[C@@H]1CN(C)Cc1ccc(Cl)c(Cl)c1` was tested, and the cytotoxicity call was “inactive”.
For `CO[C@H]1CN(C)C(=O)c2ccc(NS(=O)(=O)c3cn(C)cn3)cc2OC[C@H](C)N(Cc2cccc(F)c2)C[C@H]1C`, the cytotoxicity call was “inactive”.
In the case of `C[C@]12CC3CC(N)(C1)C[C@@](C)(C3)C2`, the cytotoxicity call was “inactive”.
For `COc1ccc([Si](C)(C)[C@H]2[C@H](CCn3cc(CCO)nn3)O[C@@]3(C(=O)N(Cc4cccc(N5C(=O)c6cccc7cccc5c67)c4)c4ccccc43)[C@@H]2C)cc1`, the cytotoxicity call was “inactive”.
`C=CC[C@H](CC(=O)N(CCO)Cc1ccccc1)C(=O)N[C@@H](COC(=O)[C@H](CC=C)CC(=O)OC(C)(C)C)Cc1c[nH]c2ccccc12` was tested, and the cytotoxicity call was “inactive”.
`Cn1c(=O)c2[nH]c(-[n+]3ccc(C(=O)O)cc3)nc2n(C)c1=O` was tested, and the cytotoxicity call was “active”.
`Cc1ccc(S(=O)(=O)N(C)C[C@@H]2OCCCC[C@@H](C)Oc3ccc(NS(=O)(=O)c4ccc(Cl)cc4)cc3C(=O)N([C@H](C)CO)C[C@@H]2C)cc1` was tested, and the cytotoxicity call was “inactive”.
`C[C@H](CO)N1C[C@H](C)[C@H](CN(C)Cc2cccc3c2OCCCO3)OCc2cn(nn2)CCCC1=O` was tested, and the cytotoxicity call was “inactive”.
With `C[C@@H]1CN([C@H](C)CO)C(=O)Cc2cc(NC(=O)NC3CCCCC3)ccc2O[C@@H]1CN(C)Cc1ccc(Cl)c(Cl)c1` the cytotoxicity call was “active”.
With `CC(C)NC(=O)N(C)C[C@@H]1OCc2cn(nn2)CCCC(=O)N([C@@H](C)CO)C[C@H]1C` the cytotoxicity call was “inactive”.
For `C[C@H](CO)N1C[C@H](C)[C@H](CN(C)CC2CCCCC2)OCCCC[C@H](C)Oc2ccc(NC(=O)Cc3ccccc3)cc2C1=O`, the cytotoxicity call was “inactive”.
For `CC(C)NC(=O)N(C)C[C@@H]1Oc2ccc(NS(=O)(=O)c3ccc(Cl)cc3)cc2C(=O)N([C@@H](C)CO)C[C@H]1C`, the cytotoxicity call was “inactive”.
With `COc1ccc(NC(=O)N(C)C[C@@H]2OCCCC[C@H](C)Oc3ccc(NS(=O)(=O)c4ccc(F)cc4)cc3C(=O)N([C@@H](C)CO)C[C@@H]2C)cc1` the cytotoxicity call was “inactive”.
With `COc1ccc(NC(=O)Nc2ccc3c(c2)C(=O)N([C@@H](C)CO)C[C@@H](C)[C@H](CN(C)Cc2ccc(Cl)c(Cl)c2)OCCCC[C@H](C)O3)cc1` the cytotoxicity call was “inactive”.
For `Cc1ccc(S(=O)(=O)Nc2ccc3c(c2)C(=O)N([C@H](C)CO)C[C@H](C)[C@@H](CN(C)S(=O)(=O)c2ccc(F)cc2)OCCCC[C@@H](C)O3)cc1`, the cytotoxicity call was “inactive”.
In the case of `C[C@@H]1CN([C@H](C)CO)C(=O)Cc2cc(NS(=O)(=O)c3ccc(F)cc3)ccc2O[C@@H]1CN(C)Cc1ccc(-c2ccccc2)cc1`, the cytotoxicity call was “active”.
For `C[C@@H]1CN([C@@H](C)CO)C(=O)c2cc(NC(=O)CCCCCC(=O)Nc3ccccc3N)ccc2O[C@@H]1CN(C)S(C)(=O)=O`, the cytotoxicity call was “inactive”.
In the case of `Cc1ccc(S(=O)(=O)Nc2ccc3c(c2)C(=O)N([C@H](C)CO)C[C@H](C)[C@@H](CN(C)Cc2ccc(C(F)(F)F)cc2)O3)cc1`, the cytotoxicity call was “inactive”.
In the case of `C[C@@H]1CN([C@H](C)CO)C(=O)c2cccc(NC(=O)Nc3ccc(C(F)(F)F)cc3)c2O[C@@H]1CN(C)CC1CCCCC1`, the cytotoxicity call was “active”.
With `C[C@@H]1CCCCO[C@H](CN(C)S(=O)(=O)c2ccc(Cl)cc2)[C@H](C)CN([C@H](C)CO)C(=O)c2cc(NS(=O)(=O)c3cccs3)ccc2O1` the cytotoxicity call was “inactive”.
With `C[C@@H]1CN([C@@H](C)CO)C(=O)c2cccc(NC(=O)Nc3cccc4ccccc34)c2O[C@H]1CN(C)C(=O)Nc1ccc(C(F)(F)F)cc1` the cytotoxicity call was “active”.
`Cc1noc(C)c1S(=O)(=O)N(C)C[C@H]1Oc2ccc(NS(=O)(=O)c3cn(C)cn3)cc2CC(=O)N([C@@H](C)CO)C[C@H]1C` was tested, and the cytotoxicity call was “inactive”.
With `C[C@@H]1CN([C@@H](C)CO)C(=O)c2cc(NC(=O)Nc3cccc4ccccc34)ccc2O[C@@H]1CN(C)Cc1ccc(C(=O)O)cc1` the cytotoxicity call was “inactive”.
In the case of `CCCOc1ccnc2c1c(=O)n(C)c(=O)n2C`, the cytotoxicity call was “inactive”.
For `CN(C)CCOc1ccc(C(=C(CCCl)c2ccccc2)c2ccccc2)cc1.O=C(O)CC(O)(CC(=O)O)C(=O)O`, the cytotoxicity call was “active”.
For `C[C@@H]1CN([C@H](C)CO)C(=O)Cc2cc(NC(=O)Nc3ccc(C(F)(F)F)cc3)ccc2O[C@@H]1CN(C)Cc1ccc(C(F)(F)F)cc1`, the cytotoxicity call was “active”.
For `Cc1ccc(-c2ccc3c(c2)O[C@@H](CN(C)C(=O)CN(C)C)[C@@H](C)CN([C@H](C)CO)S3(=O)=O)cc1`, the cytotoxicity call was “inactive”.
`C[C@@H]1CCCCO[C@@H](CN(C)C(=O)NC2CCCCC2)[C@H](C)CN([C@H](C)CO)C(=O)c2cc(NS(=O)(=O)c3ccc(F)cc3)ccc2O1` was tested, and the cytotoxicity call was “inactive”.
`C[C@H](CO)N1C[C@H](C)[C@@H](CN(C)S(=O)(=O)c2ccc(F)cc2)Oc2ccc(NC(=O)Cn3cnnn3)cc2CC1=O` was tested, and the cytotoxicity call was “inactive”.
In the case of `C[C@@H]1CN([C@H](C)CO)C(=O)c2cccc(NC(=O)Nc3ccc4c(c3)OCO4)c2O[C@H]1CN(C)Cc1ccc(Cl)c(Cl)c1`, the cytotoxicity call was “inactive”.
For `C[C@H]1CN([C@@H](C)CO)C(=O)c2cccc(NS(=O)(=O)c3cccs3)c2O[C@H]1CN(C)S(C)(=O)=O`, the cytotoxicity call was “inactive”.
`C[C@@H]1CN([C@H](C)CO)S(=O)(=O)c2ccc(C#Cc3cccc(F)c3)cc2O[C@H]1CN(C)S(=O)(=O)c1cn(C)cn1` was tested, and the cytotoxicity call was “inactive”.
In the case of `C[C@@H]1CN([C@@H](C)CO)C(=O)c2cc(NC(=O)Nc3ccc(C(F)(F)F)cc3)ccc2O[C@@H]1CN(C)C(=O)Nc1cccc2ccccc12`, the cytotoxicity call was “inactive”.
With `O=C(C[C@H]1CC[C@@H]2[C@H](COC[C@H](O)CN2S(=O)(=O)c2ccccc2)O1)N1CCOCC1` the cytotoxicity call was “inactive”.
In the case of `C[C@@H]1CN([C@H](C)CO)C(=O)c2c(c3ccccc3n2C)-c2ccccc2CO[C@H]1CN(C)C(=O)CCC(F)(F)F`, the cytotoxicity call was “inactive”.
In the case of `COC(=O)c1ccc(O)c(O)c1`, the cytotoxicity call was “inactive”.
In the case of `CC[C@H](C)n1ncn(-c2ccc(N3CCN(c4ccc(OC[C@H]5CO[C@](Cn6cncn6)(c6ccc(Cl)cc6Cl)O5)cc4)CC3)cc2)c1=O`, the cytotoxicity call was “inactive”.
In the case of `Cc1noc(C)c1NC(=O)N(C)C[C@H]1OCCCC[C@@H](C)Oc2ccc(NC(=O)NC3CCCCC3)cc2C(=O)N([C@H](C)CO)C[C@@H]1C`, the cytotoxicity call was “active”.
In the case of `C[C@@H]1CN([C@H](C)CO)S(=O)(=O)c2ccc(-c3cncnc3)cc2O[C@@H]1CN(C)C(=O)c1cccc(F)c1`, the cytotoxicity call was “inactive”.
In the case of `C[C@@H]1CN([C@@H](C)CO)C(=O)c2cc(NC(=O)Cc3ccccc3)ccc2O[C@@H](C)CCCCO[C@H]1CN(C)S(=O)(=O)c1ccc(Cl)cc1`, the cytotoxicity call was “inactive”.
`COc1ccc(cc1)CN1C[C@]2(CN(C2)C(=O)Cc2ccncc2)c2c([nH]c3cc(ccc23)OC)[C@@H]1CO` was tested, and the cytotoxicity call was “inactive”.
For `Cc1noc(C)c1NC(=O)Nc1cccc2c1O[C@H](CN(C)S(=O)(=O)c1cn(C)cn1)[C@@H](C)CN([C@H](C)CO)C2=O`, the cytotoxicity call was “inactive”.
With `C[C@@H]1CN([C@H](C)CO)C(=O)c2cc(C#Cc3ccncc3)cnc2O[C@@H]1CN(C)S(=O)(=O)c1ccccc1F` the cytotoxicity call was “inactive”.
In the case of `C[C@H](CO)N1C[C@H](C)[C@@H](CN(C)CC2CC2)Oc2ccc(NC(=O)CCN3CCOCC3)cc2CC1=O`, the cytotoxicity call was “inactive”.
`COc1cccc(NC(=O)N[C@@H]2CC[C@H](CC(=O)N3CCOCC3)O[C@H]2CO)c1` was tested, and the cytotoxicity call was “inactive”.
With `C[C@@H]1CN([C@@H](C)CO)C(=O)Cc2cc(NC(=O)Nc3cccc4ccccc34)ccc2O[C@@H]1CN(C)Cc1ccc(Cl)c(Cl)c1` the cytotoxicity call was “active”.
For `COc1cc(C=CC(=O)N2CCCCCCC2)cc(OC)c1OC`, the cytotoxicity call was “inactive”.
